Measured values as given in PubChem BioAssay (EPA / NIEHS).
Records with an inconclusive call do not appear. Active and inactive are the calls of the source. How the source made its calls, unless noted: active means hit-call score of the fitted dose curve at least 0.9, where 1 is the maximum; inactive means score below 0.9.

Tests used:
[1] = target: Retinoic acid receptor RXR-alpha (Homo sapiens) (UniProt P19793); assay: ATG_RXRa_TRANS: Attagene TRANS-FACTORIAL HepG2 Assay for human Retinoid X Receptor alpha (RXRa) (AID 2283012; active means hit-call score of the fitted dose curve at least 0.9, where 1 is the maximum)
Outline: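 Transient transfection of human HepG2 with multiple GAL4-UAS reporter constructs; 24 h compound exposure; total RNA isolated, reverse-transcribed, PCR-amplified, 6-FAM labelled, HpaI-cut, resolved by capillary electrophoresis. Positive-direction fit versus DMSO.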

[2] = read-out: E-selectin (Homo sapiens) (UniProt P16581); assay: BSK_3C_Eselectin: BioMAP Diversity Plus: 3C Assay for Eselectin Biomarker Activity (AID 2283015); details: primary human endothelial cells (HUVEC); actives raise or lower the signal
Outline: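 Human vascular endothelium from umbilical vein is exposed to test chemicals for 24 h. E-selectin levels are read by ELISA and compared with DMSO controls.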

[3] = read-out: Interleukin-1 alpha (IL1a), IL1A (gene 3552); assay: BSK_BE3C_IL1a: BioMAP Diversity Plus: BE3C Assay for Interleukin-1 alpha (IL1a) Biomarker Activity (AID 2283016); details: primary human bronchial epithelial cells; actives raise or lower the signal
Outline: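 BE3C primary human bronchial epithelium; cpd 24 h; IL-1a by ELISA; bidirectional fit vs DMSO; parallel SRB (0.1% SRB, 10% TCA fix, 560 nm) for cytotoxicity.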

[4] = read-out: Monocyte Chemoattractant Protein-1 (MCP1), CCL2 (gene 6347); assay: BSK_3C_MCP1: BioMAP Diversity Plus: 3C Assay for Monocyte Chemoattractant Protein-1 (MCP1) Biomarker Activity (AID 2283017); details: primary human endothelial cells (HUVEC); actives raise or lower the signal
Outline: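 Endothelial cells from human umbilical vein are dosed with chemical, cultured 24 h, then assayed for MCP-1 by ELISA; both increases and decreases are modelled against DMSO controls.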

[5] = read-out: Monocyte Chemoattractant Protein-1 (MCP1), CCL2 (gene 6347); assay: BSK_4H_MCP1: BioMAP Diversity Plus: 4H Assay for Monocyte Chemoattractant Protein-1 (MCP1) Biomarker Activity (AID 2283018); details: primary human endothelial cells (HUVEC); actives raise or lower the signal
Outline: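 ELISA read-out of MCP-1 from human vascular endothelial primary cells taken at 24 hours after compound exposure. Activity was fitted in both directions relative to DMSO, which served as negative control.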

[6] = read-out: Human Leukocyte Antigen - DR isotype (HLADR), HLA-DRA (gene 3122); assay: BSK_3C_HLADR: BioMAP Diversity Plus: 3C Assay for Human Leukocyte Antigen - DR isotype (HLADR) Biomarker Activity (AID 2283019); details: primary human endothelial cells (HUVEC); actives raise or lower the signal;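 further: ELISA of cell-surface HLA-DR on HUVEC 24 h after dosing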
Outline: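 Endothelial cells from human umbilical vein are treated with test chemical; after 24 h, HLA-DR levels are measured by ELISA. Data are fitted in both directions using DMSO as the baseline.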

[7] = read-out: Interleukin-8 (IL8), CXCL8 (gene 3576); assay: BSK_3C_IL8: BioMAP Diversity Plus: 3C Assay for Interleukin-8 (IL8) Biomarker Activity (AID 2283020); details: primary human endothelial cells (HUVEC); actives raise or lower the signal
Outline: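 ELISA read-out of IL-8 from human umbilical vein endothelium, measured 24 h after chemical dosing. Activity is expressed relative to DMSO negative control, with both increases and decreases fitted.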

[8] = read-out: Monokine induced gamma interferon (MIG), CXCL9 (gene 4283); assay: BSK_3C_MIG: BioMAP Diversity Plus: 3C Assay for Monokine induced gamma interferon (MIG) Biomarker Activity (AID 2283021); details: primary human endothelial cells (HUVEC); actives raise or lower the signal
Outline: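 Read-out is ELISA detection of MIG on human umbilical vein endothelial cells, taken 24 h after dosing. Gain or loss of signal was scored relative to DMSO controls using bidirectional curve fitting.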

[9] = target: human Vitamin D Receptor (VDR), VDR (gene 7421) (UniProt P11473); assay: ATG_VDR_TRANS: Attagene TRANS-FACTORIAL HepG2 Assay for human Vitamin D Receptor (VDR) (AID 2283022; active means hit-call score of the fitted dose curve at least 0.9, where 1 is the maximum)
Outline: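 Fluorescence of labelled reporter cDNA fragments, resolved by capillary electrophoresis, gives mRNA induction after 24 h treatment of HepG2 cells carrying transfected Gal4-fusion reporter units. Activity is fitted in the positive direction with DMSO as baseline.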

[10] = BSK_3C_SRB: Viability Assessment in the BioMAP Diversity Plus: 3C Assay (AID 2283023); details: primary human endothelial cells (HUVEC);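 further: fitted both ways against DMSO so a hit may be signal rise or drop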
Outline: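 Cells were dosed with chemical, cultured 24 h, fixed with 10% TCA, stained with 0.1% SRB and read at 560 nm. Human umbilical vein endothelium was used; DMSO served as negative control and baseline.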

[11] = read-out: Pselectin, SELP (gene 6403); assay: BSK_4H_Pselectin: BioMAP Diversity Plus: 4H Assay for Pselectin Biomarker Activity (AID 2283026); details: primary human endothelial cells (HUVEC); actives raise or lower the signal
Outline: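 ELISA read-out of P-selectin on human umbilical vein endothelium after 24 h of dosing. Values derive from bidirectional fitting relative to DMSO. Parallel SRB protein staining flagged overt cytotoxicity.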

[12] = BSK_4H_SRB: Viability Assessment in the BioMAP Diversity Plus: 4H Assay (AID 2283027); details: primary human endothelial cells (HUVEC);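 further: cells exposed to compound for 24 h before staining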;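 on AC50: curves fitted both ways versus DMSO so AC50 may be loss or gain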
Outline: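 Human umbilical vein endothelial cells, 24 h after chemical dosing; total protein measured by 0.1% sulforhodamine B staining after 10% TCA fixation, read at 560 nm. Bidirectional fitting against DMSO.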

[13] = BSK_BE3C_SRB: Viability Assessment in the BioMAP Diversity Plus: BE3C Assay (AID 2283028); details: primary human bronchial epithelial cells
Outline: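 Overt cytotoxicity was assessed as total protein in confluent human primary bronchial epithelial cultures 24 h after chemical addition, using 0.1% sulforhodamine B staining read at 560 nm.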

[14] = read-out: Thrombomodulin, THBD (gene 7056); assay: BSK_3C_Thrombomodulin: BioMAP Diversity Plus: 3C Assay for Thrombomodulin Biomarker Activity (AID 2283029); details: primary human endothelial cells (HUVEC); actives raise or lower the signal
Outline: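 Read-out is ELISA of thrombomodulin on human umbilical vein endothelium 24 h after chemical dosing. Gain or loss of signal is scored relative to DMSO. Overt cytotoxicity is checked in parallel cultures by sulforhodamine B staining.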

[15] = read-out: Urokinase-type plasminogen activator receptor (uPAR), PLAUR (gene 5329); assay: BSK_4H_uPAR: BioMAP Diversity Plus: 4H Assay for Urokinase-type plasminogen activator receptor (uPAR) Biomarker Activity (AID 2283030); details: primary human endothelial cells (HUVEC); actives raise or lower the signal
Outline: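 Chemicals are dosed onto human vascular endothelial primary cells (umbilical vein). After 24 h, uPAR is read by ELISA. Gain or loss of signal is fitted relative to DMSO.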

[16] = target: human Retinoid X Receptor beta (RXRb), RXRB (gene 6257) (UniProt P28702); assay: ATG_RXRb_TRANS: Attagene TRANS-FACTORIAL HepG2 Assay for human Retinoid X Receptor beta (RXRb) (AID 2283013; active means hit-call score of the fitted dose curve at least 0.9, where 1 is the maximum)
Outline: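 Transfect HepG2 with GAL4-UAS multi-reporter constructs (chimeric NR-Gal4, TRANS format); dose compound 24 h; isolate RNA, RT-PCR, FAM primer extension, HpaI digest; quantify by capillary electrophoresis; positive direction vs DMSO.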

[17] = target: human Thyroid Receptor alpha (THRa1), THRA (gene 7067) (UniProt P10827); assay: ATG_THRa1_TRANS: Attagene TRANS-FACTORIAL HepG2 Assay for human Thyroid Receptor alpha (THRa1) (AID 2283014; active means hit-call score of the fitted dose curve at least 0.9, where 1 is the maximum)
Outline: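 First, HepG2 cells receive multiple GAL4-UAS reporter units and the chimeric receptor. They are then dosed for 24 h, after which RNA is reverse-transcribed, amplified, labelled, HpaI-cut and sized by capillary electrophoresis; gain relative to DMSO is scored.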

[18] = read-out: Matrix Metallopeptidase 1 (MMP1), MMP1 (gene 4312); assay: BSK_BE3C_MMP1: BioMAP Diversity Plus: BE3C Assay for Matrix Metallopeptidase 1 (MMP1) Biomarker Activity (AID 2283024); details: primary human bronchial epithelial cells; actives raise or lower the signal
Outline: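 Human bronchial epithelial cells (BE3C system) exposed to compound for 24 h; MMP1 then quantified by ELISA. Activity was fitted in both directions relative to DMSO.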

[19] = BSK_3C_Vis: BioMAP Diversity Plus: 3C Assay for Morphology Visualization (AID 2283025); details: primary human endothelial cells (HUVEC);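 further: fitted both ways so gain or loss versus DMSO counts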;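 on AC50: light microscopy image of cell morphology used as background control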
Outline: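 Chemicals were added to primary human umbilical vein endothelium, cells were incubated 24 h, and morphology was then visualized by light microscopy. Gain or loss of signal was fitted bidirectionally relative to DMSO.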

Measured: AC50

human Vitamin D Receptor (VDR), VDR (gene 7421), sequence (P11473 whole entry, looked up, the tested form may be a part): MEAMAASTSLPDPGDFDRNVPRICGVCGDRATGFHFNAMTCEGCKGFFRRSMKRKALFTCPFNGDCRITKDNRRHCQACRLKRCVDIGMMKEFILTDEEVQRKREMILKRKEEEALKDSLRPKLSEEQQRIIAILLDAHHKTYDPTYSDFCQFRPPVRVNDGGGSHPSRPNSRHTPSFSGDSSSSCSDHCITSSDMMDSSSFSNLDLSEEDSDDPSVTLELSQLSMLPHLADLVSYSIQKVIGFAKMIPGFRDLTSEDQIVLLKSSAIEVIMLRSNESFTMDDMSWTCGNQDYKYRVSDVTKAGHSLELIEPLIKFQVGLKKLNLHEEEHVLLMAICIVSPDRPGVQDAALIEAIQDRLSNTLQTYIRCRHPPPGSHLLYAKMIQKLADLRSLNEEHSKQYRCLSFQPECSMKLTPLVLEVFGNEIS
human Retinoid X Receptor beta (RXRb), RXRB (gene 6257), sequence (P28702 whole entry, looked up, the tested form may be a part): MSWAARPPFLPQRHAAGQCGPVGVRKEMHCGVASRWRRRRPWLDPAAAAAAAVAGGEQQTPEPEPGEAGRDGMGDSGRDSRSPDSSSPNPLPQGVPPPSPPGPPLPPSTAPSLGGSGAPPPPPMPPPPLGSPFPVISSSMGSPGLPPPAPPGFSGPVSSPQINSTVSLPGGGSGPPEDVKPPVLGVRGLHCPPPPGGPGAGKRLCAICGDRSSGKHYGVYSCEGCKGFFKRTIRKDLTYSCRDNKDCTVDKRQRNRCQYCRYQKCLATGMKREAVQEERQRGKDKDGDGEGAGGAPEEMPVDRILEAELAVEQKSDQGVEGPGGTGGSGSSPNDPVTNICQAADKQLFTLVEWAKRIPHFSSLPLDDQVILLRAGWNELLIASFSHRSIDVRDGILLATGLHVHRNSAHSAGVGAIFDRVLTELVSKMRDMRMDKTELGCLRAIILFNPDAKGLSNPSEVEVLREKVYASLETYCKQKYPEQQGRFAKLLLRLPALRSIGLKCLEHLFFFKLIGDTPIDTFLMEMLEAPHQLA
human Thyroid Receptor alpha (THRa1), THRA (gene 7067), sequence (P10827 whole entry, looked up, the tested form may be a part): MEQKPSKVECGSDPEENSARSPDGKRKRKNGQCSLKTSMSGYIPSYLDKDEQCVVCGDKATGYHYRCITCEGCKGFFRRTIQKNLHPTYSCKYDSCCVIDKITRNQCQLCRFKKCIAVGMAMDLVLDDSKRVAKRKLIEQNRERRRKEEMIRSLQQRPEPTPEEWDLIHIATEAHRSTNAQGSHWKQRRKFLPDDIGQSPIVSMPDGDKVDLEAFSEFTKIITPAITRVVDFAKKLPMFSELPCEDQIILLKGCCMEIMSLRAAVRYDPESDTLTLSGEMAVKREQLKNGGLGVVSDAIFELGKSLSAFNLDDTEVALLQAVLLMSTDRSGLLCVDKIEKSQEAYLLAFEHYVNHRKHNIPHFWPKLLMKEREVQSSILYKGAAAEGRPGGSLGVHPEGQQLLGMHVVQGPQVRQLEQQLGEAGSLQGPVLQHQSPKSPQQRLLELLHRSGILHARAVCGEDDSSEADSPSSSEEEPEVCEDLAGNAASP
Retinoic acid receptor RXR-alpha (Homo sapiens), sequence (P19793 whole entry, looked up, the tested form may be a part): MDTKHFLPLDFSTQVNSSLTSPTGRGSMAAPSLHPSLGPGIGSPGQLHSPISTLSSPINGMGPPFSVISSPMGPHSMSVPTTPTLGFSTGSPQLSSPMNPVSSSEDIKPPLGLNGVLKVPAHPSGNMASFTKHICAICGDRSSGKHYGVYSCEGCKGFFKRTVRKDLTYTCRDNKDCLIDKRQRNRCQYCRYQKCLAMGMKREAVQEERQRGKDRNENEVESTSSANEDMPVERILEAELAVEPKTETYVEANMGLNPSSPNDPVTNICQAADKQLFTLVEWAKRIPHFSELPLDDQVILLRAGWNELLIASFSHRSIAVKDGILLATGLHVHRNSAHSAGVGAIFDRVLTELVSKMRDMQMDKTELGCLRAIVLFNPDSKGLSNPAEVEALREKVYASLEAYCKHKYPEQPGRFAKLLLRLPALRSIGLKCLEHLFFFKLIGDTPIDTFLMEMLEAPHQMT
E-selectin (Homo sapiens), sequence (P16581 whole entry, looked up): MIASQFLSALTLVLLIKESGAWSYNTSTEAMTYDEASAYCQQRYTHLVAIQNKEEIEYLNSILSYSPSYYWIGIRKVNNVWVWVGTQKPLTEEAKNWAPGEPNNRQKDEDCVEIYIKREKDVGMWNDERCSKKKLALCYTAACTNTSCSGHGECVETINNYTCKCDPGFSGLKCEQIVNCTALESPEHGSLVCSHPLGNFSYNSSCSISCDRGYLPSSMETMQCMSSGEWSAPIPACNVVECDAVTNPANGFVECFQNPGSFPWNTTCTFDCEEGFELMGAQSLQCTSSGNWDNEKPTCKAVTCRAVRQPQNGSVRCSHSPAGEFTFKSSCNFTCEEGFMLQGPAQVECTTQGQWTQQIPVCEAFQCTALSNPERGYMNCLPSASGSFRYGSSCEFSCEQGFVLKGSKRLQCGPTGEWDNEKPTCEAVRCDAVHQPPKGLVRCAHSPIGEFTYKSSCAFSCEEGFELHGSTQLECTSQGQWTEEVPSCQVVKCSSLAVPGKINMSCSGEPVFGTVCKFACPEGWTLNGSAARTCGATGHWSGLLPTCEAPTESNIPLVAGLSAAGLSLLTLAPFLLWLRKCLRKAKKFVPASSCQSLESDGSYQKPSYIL

COC(=O)Cc1ccccc1
inactive: [1] | [2] | [3] | [4] | [5] | [6] | [7] | [8] | [9] | [10] | [11] | [12] | [13] | [14] | [15]

CC(=O)c1cc(C(C)(C)C)cc2c1CCC2(C)C
active: [1] 3.52 µM | [16] 0.446 µM
inactive: [9]

CC(=O)C=C(C)C
inactive: [1] | [16] | [9]

ClCc1ccccn1
inactive: [1] | [17] | [9]

Cc1ccccc1N
inactive: [1] | [17] | [2] | [3] | [4] | [5] | [6] | [7] | [8] | [10] | [18] | [19] | [11] | [12] | [13] | [14] | [15]

C=CC#N
inactive: [17] | [9]

Nc1ncc([N+](=O)[O-])s1
inactive: [16] | [2] | [3] | [4] | [5] | [7] | [8] | [10] | [19] | [11] | [12] | [13] | [14] | [15]

CNC
inactive: [16]

O=C(OC1CCCCC1)c1ccccc1C(=O)OC1CCCCC1
active: [16] 7.44 µM | [2] 11.3 µM | [3] 11.6 µM | [4] 11.7 µM | [5] 8.94 µM | [7] 8.46 µM | [10] 10.9 µM | [18] 4.58 µM | [19] 5.63 µM | [11] 9.57 µM | [12] 13 µM | [15] 13 µM
inactive: [17] | [8] | [9] | [13] | [14]

O=Cc1cccc(Oc2ccccc2)c1
inactive: [16] | [17] | [2] | [3] | [4] | [5] | [7] | [8] | [9] | [10] | [18] | [19] | [11] | [12] | [13] | [14] | [15]

ClC1=C(Cl)[C@]2(Cl)[C@@H]3[C@@H](Cl)[C@@H](Cl)C[C@@H]3[C@@]1(Cl)C2(Cl)Cl
inactive: [16]
